# Measured values published in PubChem BioAssay AID1272365 (Small Molecule Screening Facility, UW Madison, 2018).
# Where “and” joins values, the source holds several entries; their conditions need not be identical. Equal entries are not always repeated. The whole screen tested about 430,000 compounds, of which about 2,600 (0.6%) were called active. The sample holds actives, similar compounds and a random draw of the others, so the mix is not that of the screen. Cut-off read from the data, not from the text of the source: active = inhibition mostly above about 37% (no sharp cut-off); inactive = mostly below about 20%.
# Test system: PriA–SSB C-terminal tail interaction (Klebsiella pneumoniae)
# Assay: blocks PriA binding to SSB C-terminal tail, primary screen, biochemical, AlphaScreen (AID 1272365);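 for inhibition: plate controls were negative control peptide for no effect and reference peptide for full effect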
# Settings: AlphaScreen SSBct-PriA binding, biotinylated peptide; at 33 µM, stronger effect = higher value
row,SMILES,inhibition
1,O=C(Cn1nc(-n2ccc3ccccc32)ccc1=O)Nc1c[nH]c(=O)[nH]c1=O,-41% (inactive)
2,Cc1cc2cc3c(N)[nH]nc3nc2cc1C,-6.78% (inactive)
3,O=C(NNC(=O)c1ccccc1[N+](=O)[O-])Nc1ccccc1C(F)(F)F,-2.15% (inactive)
4,O=c1c2cc(-c3cccs3)nn2cnn1Cc1nc(-c2ccc(OCc3ccccc3)cc2)no1,-16% (inactive)
5,COc1ccc(OC)c(C(=O)Nc2ccc3nc(N4CCN(C)CC4)sc3c2)c1,6% (inactive) and -21% (inactive)
6,N#C/C(=C\N1CCC(C(N)=O)CC1)C(=O)NCCc1ccccc1,-13% (inactive)
7,O=C(Nc1nc(-c2cc([N+](=O)[O-])cs2)cs1)C1CC1,16% (inactive)
8,Cn1c(=O)c2nc(SCC(=O)Nc3ccc(F)c([N+](=O)[O-])c3)n(C)c2n(C)c1=O,-5% (inactive)
9,Clc1ccc(CN2CCCCCC2)cc1Cl,-4.06% (inactive)
10,COc1ccc(C(=O)CC(SCCO)c2ccc(F)cc2)cc1OC (centres undefined),-1% (inactive)
11,CS(=O)(=O)N1CCCCC1C(=O)Nc1nc(-c2ccccn2)cs1 (centres undefined),79% (active)
12,Cc1ccc(OCc2nc(C#N)c(N3CCCC3)o2)cc1,-11.1% (inactive)
13,CCN(c1ccc(NC(=O)COC(=O)CCc2nc3ccccc3n2-c2ccccc2)cc1)C(C)C,55.2% (active)
14,COc1ccc2nc(N(CCN3CCOCC3)C(=O)c3ccccc3S(C)(=O)=O)sc2c1,0% (inactive)
15,O=C(c1cc(-c2ccco2)nc2ccccc12)N(Cc1nnc(-c2ccc(Cl)cc2)o1)C1CC1,38.9% (active)
16,Oc1c(CN2CCCC2)cc(Cl)c2cccnc12,103% (inactive)
17,O=C1CCCC(=O)N1CCS(=O)(=O)N1CCC(c2nnc(-c3ccco3)s2)CC1,-4% (inactive)
18,c1cncc(-c2nnc3sc(-c4cc5ccccc5o4)nn23)c1,-28% (inactive)
19,Brc1ccc(CSc2nnc3ccc(-c4ccccn4)nn23)cc1,-17% (inactive)
20,COc1ccc(S(=O)(=O)N2CCOCC2)cc1NC(=O)CSc1cc(C)ccc1C,49.7% (active)
21,NCc1n[nH]c(=O)c2ccccc12,-2% (inactive) and -4% (inactive)
22,O=C(O)CNC(=O)CN1C(=O)S/C(=C\C=C\c2ccccc2)C1=O,-12% (inactive)
23,Cc1ccccc1OCC(=O)NCCCS(=O)(=O)N1CCc2ccccc2C1,-9% (inactive)
24,Cc1ccnc(N/C=C(/NC(=O)c2ccccc2)C(=O)N/N=C/c2ccc(Cl)cc2)n1,inactive

row,SMILES,inhibition
1,Cc1cc(=O)n(C)c(=O)n1CCCNc1ccccc1,-14.1% (inactive)
2,CCCCn1c(NS(=O)(=O)c2ccc(Cl)cc2)c(S(=O)(=O)c2ccc(C)cc2)c2nc3ccccc3nc21,54.8% (inactive)
3,c1ccc(-c2ccc(-c3csc4ncnc(N5CCCCCC5)c34)cc2)cc1,-3% (inactive)
4,O=C(Oc1cccc(C(=S)N2CCOCC2)c1)c1cccc(Cl)c1,45.9% (active)
5,O=C(c1ccc(Cl)s1)N(Cc1nnc(-c2ccccc2Cl)o1)C1CC1,-3.73% (inactive)
6,Cc1cc(NC(=O)c2ccccc2Cl)n(-c2nc3c(cnn3-c3cccc(C)c3C)c(=O)[nH]2)n1,53% (active)
7,COc1cc(Nc2ccc(NS(=O)(=O)c3ccccc3Cl)cc2)nc(C)n1,5% (inactive)
8,O=C(Cc1cc(=O)[nH]c(SCc2cccc(Cl)c2)n1)Nc1ccc2c(c1)OCCO2,12% (inactive)
9,COc1ccc(S(=O)(=O)N2CCOCC2)cc1NC(=O)CSc1ncnc2ccccc12,-9.78% (inactive)
10,Nc1[nH]nc2nc(-c3ccccn3)ccc12,94.2% (active)
11,CCCCOCCCn1c(NS(=O)(=O)c2ccccc2)c(S(=O)(=O)c2ccc(C)cc2)c2nc3ccccc3nc21,67.3% (active)
12,O=C(Nc1nc(CCC(=O)N2CCN(c3ncccn3)CC2)cs1)NC1CCCCC1,-9% (inactive)
13,CNC(=S)NN=C(C)c1cccc(C(F)(F)F)c1,-4.78% (inactive)
14,Cc1c(C(=O)Nc2nc(-c3ccccn3)cs2)cccc1[N+](=O)[O-],25.8% (inactive)
15,C=CCn1c(C)cc(C2=NNC(=NCC)SC2)c1C,29.4% (inactive)
16,COc1cc(N2CCN(C(=O)Nc3ccc(F)c(Cl)c3)CC2)nc(C)n1,-8% (inactive)
17,CCOC(=O)c1c(C)n(-c2ccc(C)cc2)c2ccc(OCC(O)CNCc3ccco3)cc12 (centres undefined),69% (active)
18,Cc1ccccc1-c1nc(CSc2nc(C)c(Cc3ccccc3)c(=O)[nH]2)c(C)o1,7% (inactive)
19,CCOC(=O)N1CCN(C(=O)Cn2nc(C(F)(F)F)n(C)c2=O)CC1,2% (inactive)
20,COC(=O)c1ccc(C=NNC(=O)CNc2cccc(C)c2)cc1,-5.68% (inactive)
21,Cc1cc(NC(=O)CSc2nnc(-c3ccc(Cl)s3)o2)no1,43.9% (active) and 1% (inactive)
22,NS(=O)(=O)c1ccc(CNC(=O)c2ccc(Cl)cc2[N+](=O)[O-])cc1,-24.6% (inactive)
23,CCCS(=O)(=O)N1CCc2ccc(NC(=O)c3ccc(Br)o3)cc2C1,-14% (inactive)
24,O=S(=O)(NCc1cc(C2CC2)n(C2CCCC2)n1)c1ccc(Br)s1,-11% (inactive)

row,SMILES,inhibition
1,CC(C)c1nnc(NC(=O)/C=C/c2cccs2)s1,-6% (inactive)
2,CCc1ccc(S(=O)(=O)N2CCOC(c3ccccc3)C2)s1 (centres undefined),-11% (inactive)
3,O=C(CSc1nnc(-c2ccc3c(c2)OCCO3)o1)Nc1nc(-c2ccccc2)cs1,-3% (inactive)
4,CSc1cccc(-c2nnc(NC(=O)c3ccc(Cl)s3)o2)c1,11% (inactive) and 4% (inactive)
5,O=C(COC(=O)c1cccc(I)c1)c1ccc([N+](=O)[O-])cc1,38% (active)
6,O=C(CN1C(=O)C2C3C=CC(C3)C2C1=O)Nc1nc(-c2ccccn2)cs1 (centres undefined),84.8% (active)
7,COc1cccc(NC(=O)c2nn(-c3ccc(OC)cc3OC)c(=O)c3ccccc23)c1,-7.71% (inactive)
8,CCOC(=O)c1ccc(NNC(C)=O)c([N+](=O)[O-])c1,3.85% (inactive)
9,O=C(NCc1cccnc1-c1cccs1)c1ccccn1,-5% (inactive)
10,CCOCC(=O)NCc1ccc2c(c1)cc(C)n2C,0.95% (inactive)
11,COc1ncc(NC(=O)Nc2ccc(C)c(Cl)c2)c(N(C)C)n1,10% (inactive)
12,Cc1cc(C)c2nc(N(CCCn3ccnc3)C(=O)c3ccco3)sc2c1,95.7% (active)
13,CN(C)CCCN(C(=O)c1ccc(S(=O)(=O)N2CCCc3ccccc32)cc1)c1nc2ccc(F)cc2s1,42% (active)
14,CS(=O)(=O)c1ccccc1C(=O)N1CCN(c2ccccc2)CC1,0% (inactive)
15,CC(=O)c1sc(NC(=O)COc2ccc(Cl)cc2)nc1C,-10% (inactive)
16,O=C(Nc1cccc(-c2nc3ccccc3s2)c1)c1ccc([N+](=O)[O-])cc1,-2% (inactive)
17,Cc1cc(C)c(C#N)c(SCCC(=O)NCCc2ccccc2)n1,0% (inactive)
18,Cc1ccc2c(Cl)c(C(=O)NCCCn3ccnc3)sc2c1,9.4% (inactive)
19,CS(=O)(=O)N1CCCC(C(=O)Nc2nc(-c3nc4ccccc4s3)cs2)C1 (centres undefined),-20% (inactive)
20,CC(=NNC(=O)C(c1ccncc1)N1CCOCC1)c1ccc(Br)cc1 (centres undefined),1.79% (inactive)
21,C=C1Cn2c(nnc2-c2ccc(Br)cc2)S1,97% (active)
22,CN(C)S(=O)(=O)c1ccc(C(=O)NCc2nnc(SCc3c(F)cccc3Cl)o2)cc1,6% (inactive) and -7% (inactive)
23,CN1CCN(C(=O)c2ccc(-c3ccc(Br)cc3)o2)CC1,39% (active) and 2.72% (inactive)
24,OC(COc1ccc2c(c1)CCC2)CN1CCN(c2cccc(Cl)c2)CC1 (centres undefined),-11% (inactive)

row,SMILES,inhibition
1,CN(C)CCN(C(=O)c1cc2cc([N+](=O)[O-])ccc2s1)c1nc2cc3c(cc2s1)OCO3,28% (inactive)
2,CC(CCC(C)C)=NNc1ccc(S(N)(=O)=O)cc1[N+](=O)[O-],42.4% (active)
3,Cc1nnc(NC(=O)CSc2nnc(-c3ccccc3C)o2)s1,11% (inactive)
4,O=C(COc1ccccc1[N+](=O)[O-])NC1CC1,-0.67% (inactive)
5,CC(NC(=O)c1ccccc1)C(c1ccccc1)N(C)C (centres undefined),25% (inactive)
6,CCc1cc(=O)[nH]c2nnc(SCC#N)n12,-14% (inactive)
7,C=CCn1c(N=Cc2ccc(OC)cc2)nc2ccccc21,10.8% (inactive)
8,COc1cccc2sc(N(CCCN(C)C)C(=O)c3ccc(F)cc3)nc12,-18% (inactive)
9,CN(C)CCCN(C(=O)c1ccccc1)c1nc2c(F)cc(F)cc2s1,5% (inactive)
10,O=C(COc1ccc(Cl)cc1Cl)NCC(=O)N/N=C\c1cccs1,-6% (inactive)
11,Cc1ccccc1-n1c(O)c(C=CC=Nc2ccccc2)c(=O)[nH]c1=O,4.92% (inactive)
12,Cc1nn(-c2ccc(Nc3ccc(NC(=O)COc4ccccc4)cc3)nn2)c(C)c1C,-7% (inactive)
13,C=CCNC(=S)NN=C(C)c1cc(OC)c(OC)c(OC)c1,-5.43% (inactive)
14,Cc1cc(-c2nnc(NC(=O)C(c3ccccc3)c3ccccc3)o2)n(C)n1,61% (active)
15,COc1cccc(C(=O)N2CC(c3nc(-c4ccccn4)no3)C2)c1,-10% (inactive)
16,Cc1cc(SCC(=O)Nc2ccc(OC(F)F)cc2)nc2ccccc12,-2% (inactive) and -21% (inactive)
17,CC1(C)CC(=O)c2sc(NC(=O)C3CCCCN3S(C)(=O)=O)nc2C1 (centres undefined),-7% (inactive)
18,Cc1ccc(NC(=O)C(=O)NC[C@](C)(O)c2cccs2)cc1C,-4% (inactive)
19,C[C@H](O)CN1CCN(C(=O)c2nc3ccccc3s2)CC1,-1% (inactive)
20,COc1ccc(CC(=O)NCC(c2ccsc2)N2CCc3ccccc3C2)cc1 (centres undefined),-5% (inactive)
21,CC1Oc2ccccc2OC1C(=O)N1CCN(c2nc3c(S(C)(=O)=O)cccc3s2)CC1 (centres undefined),-4% (inactive)
22,CSCC(C)(O)CNS(=O)(=O)c1cccc2ccccc12 (centres undefined),-6% (inactive)
